# Laboratory results: the supplement of paper PMC12067093, “Discovery and optimisation of a covalent ligand for TRIM25 and its application to targeted protein ubiquitination” (Chemical Science, 2025)
# The full data set covers some 21,000 targets. This sample favours those with the largest changes.
# Compound: CC1Cc2ccccc2N1C(=O)C1CCCN(C1)C(=O)CCl (mixture of isomers) [TRIM25 ligand 11 (diastereomer mixture)]
# Test: probe-labelled cysteine peptide fold change vs DMSO (competition) (log2 fold change); higher = less target engagement (more negative = stronger competition)
# Conditions: THP-1, incubation time: 4 h
# 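Note: competitive chemoproteomic profiling in live THP-1 cells with an iodoacetamide desthiobiotin (IA-DTB) probe, comparing probe-labelled peptide intensities in compound-treated cells against DMSO-treated controls.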
# UniProt P53992, sequence (P53992 whole entry, looked up): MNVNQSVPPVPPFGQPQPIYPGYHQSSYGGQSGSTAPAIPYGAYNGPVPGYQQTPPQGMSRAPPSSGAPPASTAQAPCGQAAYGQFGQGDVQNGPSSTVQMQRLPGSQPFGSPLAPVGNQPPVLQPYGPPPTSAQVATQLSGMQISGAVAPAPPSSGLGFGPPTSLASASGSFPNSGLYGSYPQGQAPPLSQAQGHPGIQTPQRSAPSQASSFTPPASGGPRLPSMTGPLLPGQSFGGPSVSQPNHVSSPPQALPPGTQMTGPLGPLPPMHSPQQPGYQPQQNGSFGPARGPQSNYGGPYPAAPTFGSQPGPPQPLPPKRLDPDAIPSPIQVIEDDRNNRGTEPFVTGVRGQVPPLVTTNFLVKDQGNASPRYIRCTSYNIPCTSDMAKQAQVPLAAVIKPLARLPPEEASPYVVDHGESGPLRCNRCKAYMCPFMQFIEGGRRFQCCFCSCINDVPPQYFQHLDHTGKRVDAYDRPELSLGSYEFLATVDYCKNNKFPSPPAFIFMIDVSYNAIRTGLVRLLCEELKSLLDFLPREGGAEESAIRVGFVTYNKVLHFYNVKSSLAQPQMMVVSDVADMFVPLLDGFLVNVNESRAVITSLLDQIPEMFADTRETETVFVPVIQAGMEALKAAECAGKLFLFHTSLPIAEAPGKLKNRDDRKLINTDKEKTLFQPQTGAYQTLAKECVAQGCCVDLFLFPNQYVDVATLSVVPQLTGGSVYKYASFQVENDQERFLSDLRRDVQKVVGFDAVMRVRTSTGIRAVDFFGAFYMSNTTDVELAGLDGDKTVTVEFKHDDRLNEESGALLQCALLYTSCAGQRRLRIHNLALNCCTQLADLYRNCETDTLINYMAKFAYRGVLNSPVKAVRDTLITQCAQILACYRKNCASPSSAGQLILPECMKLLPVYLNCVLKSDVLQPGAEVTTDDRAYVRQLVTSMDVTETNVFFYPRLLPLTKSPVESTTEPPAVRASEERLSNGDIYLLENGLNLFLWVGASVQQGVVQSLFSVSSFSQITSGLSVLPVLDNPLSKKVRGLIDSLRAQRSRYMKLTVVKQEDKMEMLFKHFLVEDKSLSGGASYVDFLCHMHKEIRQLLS
# UniProt Q99470, sequence (Q99470 whole entry, looked up): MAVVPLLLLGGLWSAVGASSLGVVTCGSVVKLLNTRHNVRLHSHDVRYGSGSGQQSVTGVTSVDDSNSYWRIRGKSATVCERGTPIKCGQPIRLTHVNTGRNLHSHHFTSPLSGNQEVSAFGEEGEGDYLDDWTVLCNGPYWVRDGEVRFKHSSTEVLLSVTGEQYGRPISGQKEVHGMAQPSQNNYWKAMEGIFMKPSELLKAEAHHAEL
# UniProt Q96DI7, sequence (Q96DI7 whole entry, looked up): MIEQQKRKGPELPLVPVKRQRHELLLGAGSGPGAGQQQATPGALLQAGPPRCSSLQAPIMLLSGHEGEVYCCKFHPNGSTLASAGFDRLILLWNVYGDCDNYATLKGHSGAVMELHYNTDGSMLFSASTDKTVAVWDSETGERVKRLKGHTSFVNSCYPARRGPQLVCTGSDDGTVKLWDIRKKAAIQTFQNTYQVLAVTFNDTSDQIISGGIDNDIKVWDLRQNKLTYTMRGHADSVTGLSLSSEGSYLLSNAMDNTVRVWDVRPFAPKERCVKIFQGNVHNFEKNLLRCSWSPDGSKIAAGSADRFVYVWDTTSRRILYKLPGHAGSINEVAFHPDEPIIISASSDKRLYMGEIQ
# UniProt Q13485, sequence (Q13485 whole entry, looked up): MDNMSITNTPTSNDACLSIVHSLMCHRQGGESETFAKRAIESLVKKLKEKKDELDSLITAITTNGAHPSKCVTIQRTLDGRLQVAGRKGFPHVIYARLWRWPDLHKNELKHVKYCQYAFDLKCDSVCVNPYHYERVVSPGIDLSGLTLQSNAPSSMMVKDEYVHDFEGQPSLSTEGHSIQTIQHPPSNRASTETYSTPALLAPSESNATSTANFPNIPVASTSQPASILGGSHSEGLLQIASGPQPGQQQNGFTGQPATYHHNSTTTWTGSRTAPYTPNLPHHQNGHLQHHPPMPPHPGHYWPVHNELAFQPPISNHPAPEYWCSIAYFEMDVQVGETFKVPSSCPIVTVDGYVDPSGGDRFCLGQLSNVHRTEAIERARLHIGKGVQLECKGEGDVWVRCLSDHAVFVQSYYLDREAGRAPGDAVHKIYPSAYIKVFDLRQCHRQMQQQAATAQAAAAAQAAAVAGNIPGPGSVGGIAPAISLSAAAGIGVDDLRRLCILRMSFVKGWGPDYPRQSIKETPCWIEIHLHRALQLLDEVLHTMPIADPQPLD
# UniProt A6NHR9, sequence (A6NHR9 whole entry, looked up): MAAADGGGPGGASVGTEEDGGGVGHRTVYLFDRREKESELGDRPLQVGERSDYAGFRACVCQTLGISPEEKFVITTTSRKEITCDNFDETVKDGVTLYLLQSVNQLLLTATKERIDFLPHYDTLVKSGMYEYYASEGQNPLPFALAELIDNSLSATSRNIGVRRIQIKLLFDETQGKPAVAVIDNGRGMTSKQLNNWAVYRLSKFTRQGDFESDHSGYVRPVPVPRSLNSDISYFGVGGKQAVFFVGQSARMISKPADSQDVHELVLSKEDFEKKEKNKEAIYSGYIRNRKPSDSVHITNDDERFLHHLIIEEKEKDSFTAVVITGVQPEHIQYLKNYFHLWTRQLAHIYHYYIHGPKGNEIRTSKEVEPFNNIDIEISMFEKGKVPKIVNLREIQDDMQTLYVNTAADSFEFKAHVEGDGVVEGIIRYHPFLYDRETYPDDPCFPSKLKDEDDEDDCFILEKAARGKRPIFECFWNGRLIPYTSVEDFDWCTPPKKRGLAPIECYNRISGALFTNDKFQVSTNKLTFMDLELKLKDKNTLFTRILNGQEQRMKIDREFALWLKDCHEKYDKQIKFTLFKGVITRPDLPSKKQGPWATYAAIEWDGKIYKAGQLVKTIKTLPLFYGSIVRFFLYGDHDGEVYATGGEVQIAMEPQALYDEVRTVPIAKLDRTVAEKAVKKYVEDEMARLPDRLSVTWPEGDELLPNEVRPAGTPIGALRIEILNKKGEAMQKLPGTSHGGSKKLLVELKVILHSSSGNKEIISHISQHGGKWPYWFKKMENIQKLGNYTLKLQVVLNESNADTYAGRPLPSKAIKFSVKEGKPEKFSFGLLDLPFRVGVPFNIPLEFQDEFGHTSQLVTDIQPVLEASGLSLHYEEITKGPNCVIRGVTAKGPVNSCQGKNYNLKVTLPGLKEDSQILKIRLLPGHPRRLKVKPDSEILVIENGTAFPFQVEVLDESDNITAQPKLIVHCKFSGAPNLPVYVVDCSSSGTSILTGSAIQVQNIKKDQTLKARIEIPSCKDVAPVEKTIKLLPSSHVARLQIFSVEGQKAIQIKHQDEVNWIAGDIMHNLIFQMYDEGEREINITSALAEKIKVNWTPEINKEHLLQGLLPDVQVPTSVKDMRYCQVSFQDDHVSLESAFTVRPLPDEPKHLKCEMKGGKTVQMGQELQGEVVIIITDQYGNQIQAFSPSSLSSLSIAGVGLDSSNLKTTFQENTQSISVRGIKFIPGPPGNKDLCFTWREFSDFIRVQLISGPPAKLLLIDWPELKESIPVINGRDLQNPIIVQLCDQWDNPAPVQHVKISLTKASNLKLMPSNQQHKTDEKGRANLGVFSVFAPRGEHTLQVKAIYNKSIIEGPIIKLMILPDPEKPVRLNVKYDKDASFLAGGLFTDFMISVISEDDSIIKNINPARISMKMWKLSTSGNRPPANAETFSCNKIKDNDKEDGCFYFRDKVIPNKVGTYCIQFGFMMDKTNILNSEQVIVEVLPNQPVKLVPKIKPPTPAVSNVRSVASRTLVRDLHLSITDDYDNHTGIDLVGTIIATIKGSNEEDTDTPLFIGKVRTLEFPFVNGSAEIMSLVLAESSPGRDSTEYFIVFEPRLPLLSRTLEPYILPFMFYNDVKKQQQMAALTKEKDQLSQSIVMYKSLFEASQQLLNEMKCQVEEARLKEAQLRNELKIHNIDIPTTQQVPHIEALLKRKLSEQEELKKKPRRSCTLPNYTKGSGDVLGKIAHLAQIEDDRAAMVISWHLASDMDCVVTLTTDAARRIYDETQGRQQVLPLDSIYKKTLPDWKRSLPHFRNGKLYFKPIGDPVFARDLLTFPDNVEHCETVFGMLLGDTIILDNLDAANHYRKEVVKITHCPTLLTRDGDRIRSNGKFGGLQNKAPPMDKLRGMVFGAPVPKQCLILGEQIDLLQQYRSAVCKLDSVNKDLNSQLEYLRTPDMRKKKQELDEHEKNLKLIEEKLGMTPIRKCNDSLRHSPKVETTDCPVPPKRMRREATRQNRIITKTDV
# UniProt Q96B97, sequence (Q96B97 whole entry, looked up): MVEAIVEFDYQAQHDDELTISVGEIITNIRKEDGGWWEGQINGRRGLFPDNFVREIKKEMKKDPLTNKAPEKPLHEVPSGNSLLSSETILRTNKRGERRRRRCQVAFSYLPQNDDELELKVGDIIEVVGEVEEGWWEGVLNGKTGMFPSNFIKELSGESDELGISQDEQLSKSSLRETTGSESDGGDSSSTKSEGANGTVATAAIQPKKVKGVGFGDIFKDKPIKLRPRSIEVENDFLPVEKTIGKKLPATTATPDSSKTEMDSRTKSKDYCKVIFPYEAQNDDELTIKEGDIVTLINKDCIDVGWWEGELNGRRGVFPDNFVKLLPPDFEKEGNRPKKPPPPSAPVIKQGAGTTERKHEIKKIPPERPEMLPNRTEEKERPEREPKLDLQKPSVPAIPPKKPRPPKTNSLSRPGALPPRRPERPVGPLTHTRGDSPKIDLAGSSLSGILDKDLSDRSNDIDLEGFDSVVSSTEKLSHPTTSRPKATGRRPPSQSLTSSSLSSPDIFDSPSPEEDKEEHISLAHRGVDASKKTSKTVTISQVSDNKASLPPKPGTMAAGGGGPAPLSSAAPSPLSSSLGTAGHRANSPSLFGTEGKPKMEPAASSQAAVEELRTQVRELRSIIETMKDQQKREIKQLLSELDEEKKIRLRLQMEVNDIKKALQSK
# UniProt P05109, sequence (P05109 whole entry): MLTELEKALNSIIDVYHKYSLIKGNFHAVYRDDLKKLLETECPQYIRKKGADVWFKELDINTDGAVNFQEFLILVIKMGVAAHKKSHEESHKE
target,measurement,setting,value
S100A8_P05109_42_LLETECPQYIR (UniProt P05109),probe-labelled cysteine peptide fold change,10 µM,-0.0697
same,probe-labelled cysteine peptide fold change,50 µM,-0.229
SPATA5_Q8NB90_459_HPSIIFIDELDALCPK (UniProt Q8NB90),probe-labelled cysteine peptide fold change,10 µM,-0.0102
same,probe-labelled cysteine peptide fold change,50 µM,-0.321
SMN2_Q16637_60_NGDICETSGKPK (UniProt Q16637),probe-labelled cysteine peptide fold change,10 µM,-0.146
same,probe-labelled cysteine peptide fold change,50 µM,-0.16
SNRNP40_Q96DI7_72_CSSLQAPIMLLSGHEGEVYCCK (UniProt Q96DI7),probe-labelled cysteine peptide fold change,10 µM,0.165
same,probe-labelled cysteine peptide fold change,50 µM,0.0428
SH3KBP1_Q96B97_301_DCIDVGWWEGELNGRR (UniProt Q96B97),probe-labelled cysteine peptide fold change,10 µM,-0.0866
same,probe-labelled cysteine peptide fold change,50 µM,-0.063
SAFB2_Q14151_224_ILDILGETCK<|>SAFB_Q15424_225_ILDILGETCK (UniProt Q15424+Q14151),probe-labelled cysteine peptide fold change,10 µM,-0.021
same,probe-labelled cysteine peptide fold change,50 µM,-0.165
SDF2_Q99470_137_NLHSHHFTSPLSGNQEVSAFGEEGEGDYLDDWTVLCNGPYWVR (UniProt Q99470),probe-labelled cysteine peptide fold change,10 µM,0.298
same,probe-labelled cysteine peptide fold change,50 µM,0.622
RPS5_P46782_155_VNQAIWLLCTGAR (UniProt P46782),probe-labelled cysteine peptide fold change,10 µM,0.00589
same,probe-labelled cysteine peptide fold change,50 µM,0.118
SRCAP_Q6ZRS2_1926_IFQLSEAHGALAPVYGTEVLDFCTLPQPVASPIGPR (UniProt Q6ZRS2),probe-labelled cysteine peptide fold change,10 µM,0.683
same,probe-labelled cysteine peptide fold change,50 µM,0.741
SMAD4_Q13485_127_CDSVCVNPYHYER (UniProt Q13485),probe-labelled cysteine peptide fold change,10 µM,0.000739
same,probe-labelled cysteine peptide fold change,50 µM,0.0905
SEL1L3_Q68CR1_475_QEACHLHNSYLDLQR (UniProt Q68CR1),probe-labelled cysteine peptide fold change,10 µM,-0.0373
same,probe-labelled cysteine peptide fold change,50 µM,-0.0246
SNUPN_O95149_199_GHPFYDCQTDFR (UniProt O95149),probe-labelled cysteine peptide fold change,10 µM,0.47
same,probe-labelled cysteine peptide fold change,50 µM,0.00215
SPTLC2_O15270_99_CHHATER (UniProt O15270),probe-labelled cysteine peptide fold change,10 µM,0.261
same,probe-labelled cysteine peptide fold change,50 µM,0.971
SETX_Q7Z333_1398_AGSHTAQNSDIFVPESDRSDYNCTGGTEVLANSNR (UniProt Q7Z333),probe-labelled cysteine peptide fold change,10 µM,-0.136
same,probe-labelled cysteine peptide fold change,50 µM,-0.652
RSBN1_Q5VWQ0_671_IQLCDNDIYFIPR (UniProt Q5VWQ0),probe-labelled cysteine peptide fold change,10 µM,0.00486
same,probe-labelled cysteine peptide fold change,50 µM,0.13
SNRPD2_P62316_63_HCNMVLENVK (UniProt P62316),probe-labelled cysteine peptide fold change,10 µM,-0.117
same,probe-labelled cysteine peptide fold change,50 µM,-0.0606
SIAE_Q9HAT2_367_MPNTFMAVAMDLCDRDSPFGSIHPR (UniProt Q9HAT2),probe-labelled cysteine peptide fold change,10 µM,-0.176
same,probe-labelled cysteine peptide fold change,50 µM,-0.565
SPATA5_Q8NB90_574_VLCNEAGLCALRR (UniProt Q8NB90),probe-labelled cysteine peptide fold change,10 µM,-0.161
same,probe-labelled cysteine peptide fold change,50 µM,-0.0738
SP110_Q9HB58_327_DDSTCNSTVETR (UniProt Q9HB58),probe-labelled cysteine peptide fold change,10 µM,0.0292
same,probe-labelled cysteine peptide fold change,50 µM,-0.106
SAE1_Q9UBE0_303_YCFSEMAPVCAVVGGILAQEIVK (UniProt Q9UBE0),probe-labelled cysteine peptide fold change,10 µM,-0.0632
same,probe-labelled cysteine peptide fold change,50 µM,-0.0869
SMAD9_O15198_93_GLPHVIYCR<|>SMAD3_Q15796_89_GLPHVIYCR<|>SMAD2_Q99717_129_GLPHVIYCR (UniProt Q99717+Q15796+O15198),probe-labelled cysteine peptide fold change,10 µM,-0.076
same,probe-labelled cysteine peptide fold change,50 µM,-0.0521
SMCHD1_A6NHR9_474_RPIFECFWNGR (UniProt A6NHR9),probe-labelled cysteine peptide fold change,10 µM,-0.00857
same,probe-labelled cysteine peptide fold change,50 µM,0.0994
SEC23B_Q15437_40_MVVPLACLLTPLK (UniProt Q15437),probe-labelled cysteine peptide fold change,10 µM,-0.0615
same,probe-labelled cysteine peptide fold change,50 µM,-0.0659
SMC1A_Q14683_781_MNQVEDEVFEEFCR (UniProt Q14683),probe-labelled cysteine peptide fold change,10 µM,0.0344
same,probe-labelled cysteine peptide fold change,50 µM,0.0302
SMARCC2_Q8TAQ2_80_CFLDFK (UniProt Q8TAQ2),probe-labelled cysteine peptide fold change,10 µM,-0.00468
same,probe-labelled cysteine peptide fold change,50 µM,0.128
SHMT1_P34896_335_VYQHQVVANCR (UniProt P34896),probe-labelled cysteine peptide fold change,10 µM,0.0178
same,probe-labelled cysteine peptide fold change,50 µM,0.112
SETX_Q7Z333_1416_CMPSEPETIK (UniProt Q7Z333),probe-labelled cysteine peptide fold change,10 µM,-0.13
same,probe-labelled cysteine peptide fold change,50 µM,-0.585
RPS17_P08708_35_RVCEEIAIIPSKK (UniProt P08708),probe-labelled cysteine peptide fold change,10 µM,-0.177
same,probe-labelled cysteine peptide fold change,50 µM,0.0725
RSL1D1_O76021_96_SDSEDICLFTK (UniProt O76021),probe-labelled cysteine peptide fold change,10 µM,-0.0174
same,probe-labelled cysteine peptide fold change,50 µM,-0.141
SEC24C_P53992_493_RVDAYDRPELSLGSYEFLATVDYCK (UniProt P53992),probe-labelled cysteine peptide fold change,10 µM,-0.123
same,probe-labelled cysteine peptide fold change,50 µM,0.0859
S100A10_P60903_62_DLDQCR (UniProt P60903),probe-labelled cysteine peptide fold change,10 µM,-0.0944
same,probe-labelled cysteine peptide fold change,50 µM,-0.0317
SLC1A5_Q15758_467_SCTVLNVEGDALGAGLLQNYVDR (UniProt Q15758),probe-labelled cysteine peptide fold change,10 µM,-0.0169
same,probe-labelled cysteine peptide fold change,50 µM,0.588
SBF1_O95248_987_SCTFQLLK (UniProt O95248),probe-labelled cysteine peptide fold change,10 µM,-0.0361
same,probe-labelled cysteine peptide fold change,50 µM,0.064
SND1_Q7KZF4_96_EVCFTIENK (UniProt Q7KZF4),probe-labelled cysteine peptide fold change,10 µM,0.00729
same,probe-labelled cysteine peptide fold change,50 µM,0.0683
SNTB1_Q13884_515_DGEIQLDLHSCPK (UniProt Q13884),probe-labelled cysteine peptide fold change,10 µM,0.144
same,probe-labelled cysteine peptide fold change,50 µM,0.6
SLMAP_Q14BN4_120_KVTHGCIVSTIK (UniProt Q14BN4),probe-labelled cysteine peptide fold change,10 µM,-0.0304
same,probe-labelled cysteine peptide fold change,50 µM,0.0755
RUBCNL_Q9H714_641_QCFQSSECPR (UniProt Q9H714),probe-labelled cysteine peptide fold change,10 µM,0.144
same,probe-labelled cysteine peptide fold change,50 µM,0.15
